We go through 14 compounds from PubChem BioAssay.

Molecules are shown by their SMILES. Activity calls are given as the source filed them.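 How the source made its calls, unless noted: active means fluorescence slope higher than the sample average by over 3 SD (cut at about -0.22 in these data, passing the limit was not always enough); inactive means the rest.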

By inhibition is commonly meant the change of the read-out against control, counted positive when it falls.

The nature of test [1]: inhibitors of TNFa-induced NFkB p65 translocation, primary screen, imaging, HUVEC, MLSMR starter and 10KST1 sets (AID 438;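 active means inhibition above 20% together with a positive visual image hit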;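 further: compound added about 3h40 before a 20 min TNFalpha stimulation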;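 on inhibition: signal is the nuclear over cytoplasmic p65 intensity ratio per well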). To be noted: HUVEC TNFa-induced p65 nuclear translocation; cell count: measured here: nuclei count (cytotoxicity indicator), at 2.08 µM; inhibition: at 2 µM, stronger effect = higher value, 0% TNFa-plus-vehicle, 100% no-TNFa wells.
A short description of test [2]: inhibitors of mutant huntingtin aggregation, primary screen, imaging, exon1htt(103Q)mCFP cells, high-content imaging (AID 483;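 active means visual image review flags a hit and inhibition of aggregation exceeds 20%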;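 further: compound exposure lasted 3 days before fixation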;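 on nuclei count: percent of the per-plate median nuclei count of sample wells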). To be noted: exon1htt(103Q)mCFP cell line, aggregate imaging, at 2 µM; inhibition of aggregation: stronger effect = higher value; nuclei count: measured here: cell count, toxicity.
Test [3] in a line: inhibitors of E-selectin induction by TNFa, primary screen, imaging, HUVEC, immunofluorescence, MLSMR starter and 10KST1 sets (AID 487;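 active means visually confirmed hit in the image check and inhibition above 20%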;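 on inhibition: signal is fraction of cell area covered by stained E-selectin grains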;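 on nuclei count: 100% = median nuclei count of all wells on the same plate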). To be noted: HUVEC TNFalpha-induced E-selectin immunofluorescence imaging, at 2 µM; inhibition: stronger effect = higher value; nuclei count: measured here: cell number, toxicity.
For test [4], the target named is Voltage-gated potassium channel subunit beta-2 (Rattus norvegicus) (UniProt P62483). Description: KvBeta enzyme negative modulators, primary screen, biochemical, NADPH fluorescence (AID 622).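 Further: slope of raw intensity against log time taken from 70 to 1610 s.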 To be noted: recombinant KvBeta, 4-cyanobenzaldehyde reduction, at 10 µM, stronger effect = higher value.
The target is the same in test [5]. Put plainly: KvBeta positive modulators, primary screen, biochemical, NADPH fluorescence (AID 623;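 active means NADPH fluorescence slope more negative than the mean of all samples by about 3 SD, 99.7% confidence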;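 further: fluorescence intensity change per second fitted from 20 to 320 s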). To be noted: Recombinant KvBeta, NADPH fluorescence decrease slope, 10 min; at 10 µM; stronger effect = lower value.
The target of test [6] is Alpha-2C adrenergic receptor (Homo sapiens) (UniProt P18825). Put plainly: modulators of alpha2C/GIRK thallium flux, primary screen, cell-based, HEK293 alpha2C/GIRK1/2 (AID 624;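 active means fluorescence slope after compound addition differing from the mean of all screened samples at 99.7% confidence, in either direction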;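 further: slope of fluorescence ratio to pre-addition baseline per second over 15 to 24 s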). To be noted: thallium flux BTC fluorescence, at 10 µM, actives lie on both sides.
The nature of test [7]: inhibitors of Sendai virus-induced IRF3 signaling, primary screen, TLR/RLR signaling modifier project, cell-based, Sendai virus stimulus, luciferase, 10K MLSCN set (AID 602276;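 active means inhibition at or above 50% at 10 µM; inactive means inhibition below 50%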;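 further: firefly luciferase from ISG56 promoter only with Renilla not read in this screen; 0% = Sendai virus plus DMSO and 100% = medium plus DMSO without virus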). To be noted: HEK293 RL24 IRF3 luciferase reporter, at 10 µM, stronger effect = higher value. (In a reporter assay the amount or activity of a reporter protein is the signal.)
The nature of test [8]: inhibitors of poly I:C-induced TLR3 signaling, primary screen, cell-based, poly I:C stimulus, luciferase, 10K MLSCN set (AID 602277;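 active means inhibition of the reporter signal at or above 50%; inactive means inhibition below 50%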). To be noted: HEK293-TLR3 RL24 IRF3 luciferase reporter, at 10 µM, stronger effect = higher value.

Sequence of Voltage-gated potassium channel subunit beta-2 (Rattus norvegicus) (P62483 whole entry, looked up): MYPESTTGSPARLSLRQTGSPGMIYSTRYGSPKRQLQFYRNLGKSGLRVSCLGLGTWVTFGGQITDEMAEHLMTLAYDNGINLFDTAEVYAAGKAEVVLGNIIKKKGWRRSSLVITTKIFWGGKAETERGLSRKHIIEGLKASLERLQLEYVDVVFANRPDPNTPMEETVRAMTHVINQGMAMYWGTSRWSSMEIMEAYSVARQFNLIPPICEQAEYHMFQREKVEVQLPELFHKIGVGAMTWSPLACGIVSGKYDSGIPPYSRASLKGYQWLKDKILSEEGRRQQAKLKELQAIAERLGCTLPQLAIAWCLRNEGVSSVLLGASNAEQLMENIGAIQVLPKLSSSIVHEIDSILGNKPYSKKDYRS
Sequence of Alpha-2C adrenergic receptor (Homo sapiens) (P18825 whole entry, looked up): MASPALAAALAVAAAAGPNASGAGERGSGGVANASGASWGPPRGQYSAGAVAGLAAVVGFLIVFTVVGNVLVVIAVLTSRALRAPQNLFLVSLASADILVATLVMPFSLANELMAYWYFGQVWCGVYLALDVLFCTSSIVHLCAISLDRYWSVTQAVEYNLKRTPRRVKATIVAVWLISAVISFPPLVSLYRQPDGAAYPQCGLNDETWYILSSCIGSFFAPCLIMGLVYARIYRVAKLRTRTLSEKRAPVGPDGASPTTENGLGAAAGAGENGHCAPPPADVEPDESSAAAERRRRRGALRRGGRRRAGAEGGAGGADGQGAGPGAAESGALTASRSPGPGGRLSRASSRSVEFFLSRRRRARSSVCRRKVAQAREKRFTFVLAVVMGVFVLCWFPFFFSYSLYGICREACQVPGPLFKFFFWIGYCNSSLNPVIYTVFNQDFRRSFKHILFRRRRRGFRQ

Turning to `CC1(C)CC(=O)C2=C(C1)NC(=O)CC2C(=O)NCc1ccc(F)cc1` (centres undefined), the cell count in test [1] turned out to be 533. In addition, the inhibition in test [1] was -11.5% (inactive); in test [3] it was 3.2% (inactive); in test [7] it was 7.38% (inactive); in test [8], 5.77% (inactive). For the same compound, the inhibition of aggregation in test [2] was -1.8% (inactive). Besides, the nuclei count stood at 86.7% in test [2] and 87.8% in test [3]. Moreover, the fluorescence slope in test [4] is -0.342 (inactive). In addition, the NADPH fluorescence slope in test [5] is -4.7e-05 (inactive). In test [6], the slope was 0.00523 (inactive).

Turning to `Cc1c(NC(=O)CCc2ccc(S(=O)(=O)N3CCOCC3)cc2)c(=O)n(-c2ccccc2)n1C`, the cell count in test [1] turned out to be 575. For the same compound, the inhibition in test [1] was 4.1% (inactive); in test [3] it was -86.1% (inactive); in test [7], -8.63% (inactive); in test [8] it was 5.48% (inactive). In addition, the inhibition of aggregation in test [2] is -26.2% (inactive). Also, the results for the nuclei count in test [2] and in test [3] were 119% and 112%, respectively. Further, in test [4], the fluorescence slope is -0.527 (inactive). For the same compound, the NADPH fluorescence slope in test [5] is -1.9e-05 (inactive). Moreover, the slope in test [6] was 0.00736 (inactive).

Turning to `COc1cc(Br)cc(/C=N/c2ncn[nH]2)c1O`, in test [1], the cell count is 376. The inhibition in test [1] is -8.7% (inactive); in test [3], -35% (inactive); in test [7] it was 12.8% (inactive); in test [8], 24.8% (inactive). The inhibition of aggregation in test [2] is -2.5% (inactive). Further, the nuclei count came out at 101% in test [2] and 117% in test [3]. Moreover, in test [4], the fluorescence slope is -0.467 (inactive). For the same compound, the NADPH fluorescence slope in test [5] is 7.7e-05 (inactive). Moreover, the slope in test [6] was 0.00616 (inactive).

Take `COc1ccccc1N1C(=O)CC(Sc2nc(C)cc(C)n2)C1=O` (centres undefined): in test [1], the cell count stood at 613. In addition, the inhibition was -8.2% (inactive) in test [1], -30.9% (inactive) in test [3], 14.5% (inactive) in test [7] and 19.3% (inactive) in test [8]. The inhibition of aggregation in test [2] was 15% (inactive). Also, the results for the nuclei count in test [2] and in test [3] were 95.3% and 90.9%, respectively. Besides, in test [4], the fluorescence slope was -0.447 (inactive). Besides, the NADPH fluorescence slope in test [5] is -9.1e-05 (inactive). In test [6], the slope is 0.0075 (inactive).

For the compound `COCCOC(=O)C1=C(C)NC(=O)CC1c1cc2c(cc1Br)OCO2` (centres undefined), the cell count in test [1] came to 424. The inhibition in test [1] was 4.1% (inactive); in test [3], -12.8% (inactive); in test [7], 17.3% (inactive); in test [8], 16.1% (inactive). In test [2], the inhibition of aggregation is 16.1% (inactive). Also, the nuclei count in test [2] stood at 104%; in test [3], 95.1%. For the same compound, the fluorescence slope in test [4] was -0.395 (inactive). Further, the NADPH fluorescence slope in test [5] is -2.8e-05 (inactive). For the same compound, the slope in test [6] is 0.0043 (inactive).

In the case of `CCOc1ccc(-c2nnc(N)s2)cc1`, the cell count in test [1] is 432. Also, the inhibition was -3.8% (inactive) in test [1], -8.1% (inactive) in test [3], -27% (inactive) in test [7] and -78.8% (inactive) in test [8]. Also, the inhibition of aggregation in test [2] is 29.9% (inactive). The nuclei count in test [2] was determined as 61.4%; in test [3], 90.5%. Also, the fluorescence slope in test [4] is -0.493 (inactive). Besides, the NADPH fluorescence slope in test [5] is -0.000137 (inactive). In test [6], the slope is 0.00563 (inactive).

As to `COc1ccc(CCNC(=O)C2(C)CCC(=O)N2Cc2ccc3c(c2)OCO3)cc1OC` (centres undefined), in test [1], the cell count was found to be 822. The inhibition is 0.6% (inactive) in test [1], -37.2% (inactive) in test [3], 8.58% (inactive) in test [7] and 36.6% (inactive) in test [8]. Further, the inhibition of aggregation in test [2] was 18.7% (inactive). The nuclei count in test [2] was determined as 106%; in test [3], 116%. The fluorescence slope in test [4] is -0.59 (inactive). In test [5], the NADPH fluorescence slope is -3.7e-05 (inactive). Moreover, in test [6], the slope was 0.00743 (inactive).

Turning to `Cc1cc(C)c(C#N)c(SCc2ccc(C#N)cc2)n1`, the cell count in test [1] is 609. Besides, the inhibition in test [1] was -7.7% (inactive); in test [3], 40.3% (inactive); in test [7], 5.07% (inactive); in test [8], -3.75% (inactive). Moreover, the inhibition of aggregation in test [2] is -4.1% (inactive). Besides, the figures for the nuclei count in test [2] and in test [3] were 52% and 104%, respectively. Further, the fluorescence slope in test [4] is -0.435 (inactive). In test [5], the NADPH fluorescence slope was -5.8e-05 (inactive). Moreover, the slope in test [6] is 0.00656 (inactive).

`COc1ccc(NC(=O)Nc2ccc(C)cc2OC(F)F)cc1OC`: in test [1], the cell count is 335. The inhibition in test [1] was -6.5% (inactive); in test [3], -38.2% (inactive); in test [7], 1.59% (inactive); in test [8], -6.11% (inactive). Further, the inhibition of aggregation in test [2] is 6.2% (inactive). For the same compound, the nuclei count in test [2] was found to be 91.2%; in test [3], 94.2%. Also, the fluorescence slope in test [4] is -0.422 (inactive). The NADPH fluorescence slope in test [5] was -5.1e-05 (inactive). Further, in test [6], the slope is 0.00406 (inactive).

Turning to `COC(=O)c1cn(NC(=O)C2CCCO2)c(=O)c2ccccc12` (centres undefined), the cell count in test [1] came to 415. For the same compound, the inhibition in test [1] is -2.5% (inactive); in test [3], -39.1% (inactive); in test [7], 11.6% (inactive); in test [8] it was 20.9% (inactive). In addition, the inhibition of aggregation in test [2] was 12.6% (inactive). Further, the nuclei count in test [2] was 103%; in test [3] it was 89.7%. In addition, the fluorescence slope in test [4] is -0.462 (inactive). The NADPH fluorescence slope in test [5] is -3.7e-05 (inactive). For the same compound, the slope in test [6] is 0.0068 (inactive).

For `CC(C)c1ccc(S(=O)(=O)N2CCN(CCC(=O)Nc3ccc(N(C)C)cc3)CC2)cc1`, the cell count in test [1] came out at 412. Besides, the inhibition in test [1] was -1.6% (inactive); in test [3], -15.3% (inactive); in test [7], 9.08% (inactive); in test [8], 20% (inactive). The inhibition of aggregation in test [2] is 20% (inactive). The nuclei count in test [2] worked out at 91.6%; in test [3] it was 89.3%. Further, the fluorescence slope in test [4] was -0.397 (inactive). The NADPH fluorescence slope in test [5] is -2.3e-05 (inactive). Besides, the slope in test [6] is 0.00369 (inactive).

As for `COc1ccc(S(=O)(=O)N2CCOCC2)cc1C(=O)Nc1cc(C)on1`, the cell count in test [1] turned out to be 225. In addition, the inhibition was 1.1% (inactive) in test [1], 38.6% (inactive) in test [3], -8.66% (inactive) in test [7] and 12.5% (inactive) in test [8]. Further, the inhibition of aggregation in test [2] was -3.3% (inactive). Besides, the nuclei count in test [2] was found to be 96.6%; in test [3], 76.9%. Besides, the fluorescence slope in test [4] is -0.436 (inactive). Besides, the NADPH fluorescence slope in test [5] was -3.9e-05 (inactive). For the same compound, the slope in test [6] was 0.00355 (inactive).

On to `Cc1ccc(CCNC(=O)C2CCN(S(=O)(=O)c3c(C)nn(C)c3C)CC2)cc1`, for which the cell count in test [1] came to 621. Besides, the inhibition in test [1] is 6.1% (inactive); in test [3], -8.4% (inactive); in test [7] it was -5.1% (inactive); in test [8] it was 6.19% (inactive). Also, the inhibition of aggregation in test [2] is -21.9% (inactive). The figures for the nuclei count in test [2] and in test [3] were 105% and 116%, respectively. Also, the fluorescence slope in test [4] was -0.618 (inactive). Besides, the NADPH fluorescence slope in test [5] is -5.1e-06 (inactive). In addition, the slope in test [6] was 0.00762 (inactive).

With `CCc1c(C)nc2ncnn2c1NCCc1ccc(OC)c(OC)c1`, in test [1], the cell count is 447. The inhibition in test [1] is -1.6% (inactive); in test [3], 7.1% (inactive); in test [7], 8.69% (inactive); in test [8], -1.81% (inactive). Further, the inhibition of aggregation in test [2] was -8% (inactive). Also, the nuclei count in test [2] was determined as 95.4%; in test [3] it was 97.7%. Also, the fluorescence slope in test [4] was -0.323 (inactive). Also, the NADPH fluorescence slope in test [5] was -7.8e-05 (inactive). Also, in test [6], the slope was 0.00477 (inactive).
